The values that follow come from ChEMBL document CHEMBL3988442, “University of Dundee, Small-Polar-MMV Screening Library” (2021).

Molecules are shown by their SMILES. Out of some 38,000 compounds screened, about 1,200 (3.2%) showed an effect of 50% or more. The median lay at about -58%. Shown is part of a subset that was picked to be rich in strong results.

This assay relates to Plasmodium falciparum. Kind of assay: Calibr Malaria Delayed Death Assay SOP. It is filed as functional, organism-based. Also on record: scale not given: in the data most compounds retested in dose-response had high values. The following applies: concentration 4.99e-06 (unit not given; other assays of the set use mol/L).
In the case of `CO[C@@H]1CC[C@H]2[C@H]1OCCN2C(=O)C1CCOCC1`, the “Percent Effect” value is recorded as -57.64%. `Cc1cc2[nH]c(CN3CCCCC3c3cccc(F)c3)cc(=O)n2n1` (stereo not given): the “Percent Effect” value was determined as -66.54%. Turning to `CCNC(=O)c1ccc(N2CCCC(c3nccn3C(C)C)C2)nc1` (stereo not given), the “Percent Effect” value is listed as -31.13%. Next, `CSCCC(CO)NC(=O)c1ccc2[nH]/c(=N\S(C)(=O)=O)sc2c1` (stereo not given): -143.2%; `CC(c1ccc(F)cc1F)N1CCN(CCC(=O)NC(N)=O)CC1` (stereo not given): 63.51%; `Cc1nc2ccccc2nc1CN1CCCC1Cn1cccn1` (stereo not given): 67.78%. Next, `COCC(=O)Nc1ccnn1-c1ccc(Cl)cc1`: 67.79%; `Cc1nn(C)cc1-c1cc(C(F)(F)F)nc(NC2CCN(C)CC2)n1`: -72.67%.

Regarding `O=C(O)C(F)(F)F.c1cncc(N2CCCC3(CCN(CC4CCCO4)CC3)C2)c1` (stereo not given), the “Percent Effect” value turned out to be 46.34%. Regarding `Fc1ccccc1CN1CCCN(c2ncnc3[nH]ccc23)CC1`, the “Percent Effect” value is -95.46%. Consider `O=C(C1CCCO1)N1CCCC2(CCN(c3cccnc3)CC2)C1.O=C(O)C(F)(F)F` (stereo not given), for which the “Percent Effect” value is -72.8%. Regarding `COCCN1CCc2ncnc(OC(C)C)c2CC1.O=C(O)C(F)(F)F`, the “Percent Effect” value is recorded as -76.73%.

For `Cc1sc(NS(=O)(=O)c2ccccc2)nc1C(=O)NC1CC1`, the “Percent Effect” value is reported as -59.95%.

Take `Cc1ccc(-c2cc(C(F)(F)F)nc(N3CCOCC3)n2)s1`: the “Percent Effect” value is -16.11%. In the case of `COc1cccc(CCC(=O)Nc2cnc3c(c2)c(C)nn3C)c1OC` it was -140.4%; in that of `Cc1cc(N2CCC3(CCCN(C4CCOCC4)C3=O)C2)ccn1` (stereo not given), -85.7%.

On to `CS(=O)(=O)NC[C@]12COC[C@H]1CN(CC1CCC1)C2.O=C(O)C(F)(F)F`, for which the “Percent Effect” value was -46.78%. In the case of `CC(C)c1noc(CCNC(=O)N2CCN(c3cccs3)CC2)n1` it was -17.65%.

For `O=C1CC(CNc2cncc(Br)c2)c2ccccc2N1` (stereo not given), the “Percent Effect” value is given as 9.989%. In the case of `CC(=O)c1c(O)n(C)c2ccccc12` it was -129.1%; in that of `CC(C)Nc1nc(-c2ccccc2)nc2c1CCN(C(=O)C1CC1)CC2.O=C(O)C(F)(F)F`, 24.24%. Regarding `Fc1ccc(OCc2nnc([C@H]3CCN(Cc4ccccn4)C3)o2)cc1`, the “Percent Effect” value is -10.02%. In the case of `Cc1cc(N2CCCC2)nc(N(C)CCO)c1C#N` it was -125.9%; in that of `CC(=O)N(C)CC(=O)NC(C)c1ccc(OCCC(C)C)cc1` (stereo not given), -42.24%; in that of `O=C(O)Cc1cnc(-c2c(Cl)cccc2Cl)s1`, -103%.

On to `CSCc1noc(CN2CC(Cc3ccccc3)CC2=O)n1` (stereo not given), for which the “Percent Effect” value was -65.09%. On to `O=C(NCC1(O)CCC1)c1c(O)cc(Cl)cc1Cl`, for which the “Percent Effect” value is reported as -101.6%.

`CCc1noc(CN(Cc2cccs2)C2CC2)n1`: the “Percent Effect” value was -139.3%. In the case of `CCn1cc(CNC(=O)CCc2nnc(-c3ccc(C)s3)o2)cn1` it was -44.03%; in that of `c1cc(-c2n[nH]cc2-c2ccnc(N3CCCCCC3)n2)ccn1`, 76.99%.

Turning to `CN(C[C@@H]1CCC[C@@H]2CN(Cc3cccnc3)C[C@@H]21)C1CC1.O=C(O)C(F)(F)F.O=C(O)C(F)(F)F`, the “Percent Effect” value is given as 55.19%. In the case of `O=C1OCCN1CCCN1CCCC1c1ccc(O)cc1` (stereo not given) it was -1.685%; in that of `O=C1CC(c2ccccc2F)c2c(n(C3CCCC3)[nH]c2=O)N1` (stereo not given), -93.23%. Take `Cn1cc(CN2CCOC3(CCCN(c4cccc(F)c4)C3)C2)cn1.O=C(O)C(F)(F)F.O=C(O)C(F)(F)F` (stereo not given): the “Percent Effect” value was -10.6%.

Consider `CCC(=O)NCC(=O)NCc1cc(Br)ccc1OC(F)F`, for which the “Percent Effect” value was 4.46%. As to `Cc1[nH]c2ccccc2c1-c1ccnc(N[C@@H](CO)C(C)C)n1`, the “Percent Effect” value was -14.55%. On to `N#CCCN(C(=O)CN1CCCC1C1CCCCC1)c1ccccc1` (stereo not given), for which the “Percent Effect” value worked out at 50.3%. As for `CC(C)(C)n1cc(C2=CCN(CCc3ccccn3)CC2)cn1`, the “Percent Effect” value was 43.76%. On to `CCC(O)(CNCc1ccncc1)c1ccc(Br)cc1` (stereo not given), for which the “Percent Effect” value is on record as 3.807%.

As for `COc1c(C)cnc(CN2CCC(N(C)C(C)C(N)=O)CC2)c1C` (stereo not given), the “Percent Effect” value came out at 77.51%. In the case of `C[C@@H]1CN(Cc2cn(C)nc2-c2ccccc2F)C[C@H](C)O1` it was -119.2%; in that of `CC(C)CC(NC(=O)c1ccco1)c1nnc2ccccn12` (stereo not given), -178.4%. `CCc1nc(CN2CCCN(C(=O)CCCOC)CC2)cs1`: the “Percent Effect” value is listed as -51.29%. Next, `CCc1oc(C(=O)N[C@@H]2c3ccccc3C[C@@H]2O)cc1CN1CCCC1`: -27.56%.

In the case of `CC(C)[C@H](CO)Nc1nccc(-c2c[nH]nc2-c2ccncc2)n1`, the “Percent Effect” value came out at 83.09%. In the case of `CC(C)(C)NC(=O)C1CCCCN1Cc1nccn1CC(F)(F)F` (stereo not given) it was -48.44%; in that of `COc1ccc(C2CCCCCN2Cc2cn(C)nc2C)cc1` (stereo not given), -0.1987%; in that of `Cc1cccc(N2CCN(CCCNC(=O)c3cn[nH]c3C)CC2)c1`, -117.5%.

For the molecule `Cc1nnc(N2CC[C@H](OCC3CC3)[C@@H](Cc3ccccc3)C2)s1.O=C(O)C(F)(F)F`, the “Percent Effect” value is -5.425%.

Consider `CCOC(=O)N1CCN(C(=O)CCn2ccc3c(OC)cccc32)CC1`, for which the “Percent Effect” value is -55.78%. Next, `COc1cc(CNC(C)Cn2cccn2)cc(OC)c1OC.Cl` (stereo not given): -15.53%. Next, `O=C(c1ccc(F)c(Cl)c1)N1C[C@@H]2CC[C@H](C1)N(Cc1ccccc1)C2`: 73.05%. `Cc1cc(C)c2[nH]c(C(=O)NCCN3CCCC3=O)c(C)c2c1`: the “Percent Effect” value was -119.1%. Regarding `COc1cccc(CN2CCCC(Nc3cccc(F)c3)C2)c1O` (stereo not given), the “Percent Effect” value was 66.55%. In the case of `Cc1cc(C(=O)N(CCN(C)C)Cc2ccc(Cl)cc2)no1` it was 51.61%. On to `COc1ccc(CCC(=O)N2CCCC(n3cncn3)C2)cc1` (stereo not given), for which the “Percent Effect” value is reported as -80.83%. As to `O=C(c1ccc(F)cc1)N1CCOC(c2nc(-c3ncccn3)no2)C1` (stereo not given), the “Percent Effect” value is recorded as -155.2%. In the case of `CC(C)(C)c1nc(CN(Cc2ccccc2Cl)C2CCCC2)no1` it was -109.5%; in that of `CCNC(=O)[C@@H]1C[C@H](N)CN1c1cc(C(F)(F)F)nc(N2CCCC2)n1`, 54.16%. In the case of `CCN1C(=O)C(C#N)=C(C)/C(=C/C2=Cc3ccccc3OC2)C1=O` it was -95.4%; in that of `CC1CN(CC2CCCCC2)CCN1c1ccc2nncn2n1` (stereo not given), 13.91%; in that of `CCC(CNC(=O)c1ccccn1)N1CCc2ccccc2C1` (stereo not given), 22.7%. In the case of `Cn1cc(C[C@H]2[C@H](O)CCN2Cc2ccncc2)cn1.O=C(O)C(F)(F)F.O=C(O)C(F)(F)F` it was -36.65%; in that of `c1ccc(-n2cnnc2CCCN2CCOCC2)cc1`, -26.23%; in that of `CCCS(=O)(=O)N1CCN(C(C)(C)CO)CC1`, -101.2%. For the molecule `CN(C)c1cc(C(=O)NCC2(c3ccc(F)cc3)CC2)ccn1`, the “Percent Effect” value is on record as -97.96%. Take `FC(F)(F)c1ccc(-c2cc(NC3CCNCC3)nc3[nH]ccc23)nc1`: the “Percent Effect” value is -115.3%. As for `O=C(C1CNCCO1)N1CCC(c2cc(N3CCCC3)ncn2)CC1` (stereo not given), the “Percent Effect” value was -72.24%. In the case of `CC(O)CCN(C)S(=O)(=O)Cc1ccc(Br)cc1` (stereo not given) it was -27.23%; in that of `O=C(O)C(F)(F)F.O=C(O)C(F)(F)F.O=C(c1c[nH]cn1)N1CCC(F)(F)C2(CCN(c3ccccn3)C2)C1` (stereo not given), -115.9%. In the case of `O=S(=O)(NCC1(c2cccs2)CCOCC1)c1ccc2c(c1)OCCO2` it was -63.38%. Next, `O=S(=O)(NC1=NCN(CCc2cccs2)CN1)c1ccc(Br)cc1`: -31.17%.

For `CC(O)(CN1CCC2(CC1)OCCO2)c1cccc(C(F)(F)F)c1` (stereo not given), the “Percent Effect” value was -10.61%. Consider `O=C(O)C(F)(F)F.c1ccc(NC[C@@H]2CCC[C@@H]3CN(Cc4cc[nH]n4)C[C@@H]32)nc1`, for which the “Percent Effect” value was -36.14%. As to `Cc1n[nH]cc1CNCC1(c2ccc3c(c2)OCO3)CCOCC1.Cl`, the “Percent Effect” value is recorded as -41.06%. Next, `O=S(=O)(C1CC1)N1CC[C@H](OCC2CC2)[C@@H]1Cc1ccncc1`: -74.15%; `Cc1nccn1-c1ccc(C(C)NCc2ncc[nH]2)cc1` (stereo not given): -35.75%; `CC(NCc1ccc(F)cc1)c1ccc2[nH]c(=O)[nH]c2c1` (stereo not given): -45.16%.

Take `COc1ccc(N2CCN(Cc3noc(CC(C)C)n3)C(C)C2=O)cc1` (stereo not given): the “Percent Effect” value was -89.75%. Next, `Cc1nnsc1C(=O)NCc1cccnc1N1CCc2ccccc2C1`: -86.78%; `Cc1nnc2ccc(OCCNS(=O)(=O)c3cccs3)nn12`: -74.14%.

As to `CCCN(C(=O)c1cccnc1)c1nc2c(s1)CCc1c-2cnn1C`, the “Percent Effect” value is 81.54%. Next, `COCC1CCCN(C(=O)c2ccc(N(C)Cc3cnn(C)c3)nc2)C1` (stereo not given): -103.7%; `Cc1nc(C)n(CC2CCCN(Cc3noc(C)n3)C2)n1` (stereo not given): -83.37%. Next, `Cc1noc(C)c1CN1CC[C@H](OCC2CC2)[C@@H](Cc2ccccc2)C1`: 60.12%. Next, `COc1ncc(C2(O)CCN(Cc3cc(F)cc(F)c3)CC2)c(OC)n1`: -99.52%; `Cc1cc(C)n(C2CN(CC(=O)N(C)Cc3ccsc3)C2)n1`: 24.51%; `CC(NC(=O)c1cccs1)(C(N)=O)c1cccc(C(F)(F)F)c1` (stereo not given): -110.1%.

Regarding `CN(Cc1cnn(C)c1)C(=O)C1CCCN1Cc1ccccn1` (stereo not given), the “Percent Effect” value was -66.14%. In the case of `CNC(=O)c1cnc2c(C)csc2c1` it was -145.8%.
